Results filed as inconclusive are left out. The source made the active and inactive calls. Unless noted, the call rests on the fitted dose curve; in most records, active means well fitted curve in the direction sought with a large enough effect in the repeat runs; inconclusive means weak or mixed curves; inactive means no such curve, though single readings can be large; an effect the other way counts as inactive or inconclusive.
Legend:
[1] = qHTS assay to identify small molecule agonists of the peroxisome proliferator-activated receptor delta (PPARd) signaling pathway - cell viability counter screen (AID 743211); conditions: PPARd-bla HEK293H viability, CellTiter-Glo luminescence, 17 h; series mostly up to 62.6 µM; further: nearly all actives have a fitted effect of over 55% in size
Summary of the method: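 Viability was measured as CellTiter-Glo luminescence (30 min, room temperature) in the same wells as the beta-lactamase readout. GeneBLAzer PPARd UAS-bla HEK293H cells received compound after 5 h plating and were incubated 17 h at 37 C.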

[2] = molecular target: Bile acid receptor (Homo sapiens) (UniProt Q96RI1); assay: qHTS assay to identify small molecule antagonists of the farnesoid-X-receptor (FXR) signaling pathway (AID 743217; active means well fitted inhibition curve with a large enough effect in the signal ratio in the repeat runs, not every such curve was filed as active; the % refers to the signal ratio); conditions: HEK293T FXR-UAS-bla, beta-lactamase ratio, CDCA-stimulated, 16 h; series mostly up to 62.6 µM
Summary of the method: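 Cells carrying a UAS-driven beta-lactamase reporter (GeneBLAzer FXR-UAS-bla HEK 293T) were plated and rested 5 h at 37 °C. Compounds in DMSO were added alongside chenodeoxycholic acid agonist at 50 uM final and left 16 h at 37 °C before FRET substrate readout.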

[3] = molecular target: Bile acid receptor (Homo sapiens) (UniProt Q96RI1); assay: qHTS assay to identify small molecule agonists of the farnesoid-X-receptor (FXR) signaling pathway (AID 743220; active means well fitted activation curve with a large enough effect in the signal ratio in the repeat runs, not every such curve was filed as active; the % refers to the signal ratio); conditions: HEK293T FXR-UAS-bla, beta-lactamase FRET ratio, 16 h; series mostly up to 62.6 µM
Summary of the method: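 FXR-UAS-bla HEK 293T cells carrying a UAS-driven beta-lactamase reporter were plated for 5 h at 37C/5% CO2, then exposed to DMSO-dissolved Tox21 10K compounds for 16 h at 37C. A LiveBLAzer B/G FRET substrate was loaded for 2 h at room temperature before fluorescence reading.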

[4] = qHTS assay to identify small molecule antagonists of the farnesoid-X-receptor (FXR) signaling pathway - cell viability counter screen (AID 743221; active means well fitted cell-killing curve with a large enough effect in the repeat runs, not every such curve was filed as active; further: nearly all actives have a fitted effect of over 50% in size); conditions: FXR-bla HEK293T viability, CellTiter-Glo luminescence, 16 h; series mostly up to 62.6 µM
Summary of the method: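 Cytotoxicity counter screen run in the FXR-bla reporter wells: HEK 293T cells exposed to compound with 50 uM (final) chenodeoxycholic acid for 16 h, 37 C, then viability measured by CellTiter-Glo luminescence after 30 min, room temperature.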

[5] = molecular target: Vitamin D3 receptor (Homo sapiens) (UniProt P11473); assay: qHTS assay to identify small molecule agonists of the vitamin D receptor (VDR) signaling pathway (AID 743222; calls by dose curve); conditions: HEK293T VDR-UAS-bla, beta-lactamase FRET ratio, 16 h; series mostly up to 63.5 µM
Summary of the method: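 Cells carrying a VDR-driven beta-lactamase reporter are seeded at 2,000 per well and rested 4 h. Compounds in DMSO are added for 16 h at 37C, and FRET substrate fluorescence is measured after 2 h at room temperature.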

[6] = molecular target: Vitamin D3 receptor (Homo sapiens) (UniProt P11473); assay: qHTS assay to identify small molecule antagonists of the vitamin D receptor (VDR) signaling pathway (AID 743223; active means well fitted inhibition curve with a large enough effect in the signal ratio in the repeat runs, not every such curve was filed as active; the % refers to the signal ratio); conditions: VDR-UAS-bla HEK293T, beta-lactamase FRET ratio, 16 h; series mostly up to 61 µM
Summary of the method: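 Antagonist mode: compound added to VDR-bla cells alongside agonist 1alpha,25-dihydroxyvitamin D3 (3 nM final), incubation 16 h at 37C. Read-out is LiveBLAzer FRET fluorescence, 2 h at room temperature.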

[7] = molecular target: Peroxisome proliferator-activated receptor delta (Homo sapiens) (UniProt Q03181); assay: qHTS assay to identify small molecule agonists of the peroxisome proliferator-activated receptor delta (PPARd) signaling pathway (AID 743212; calls by dose curve); conditions: HEK293H PPARd-UAS-bla, beta-lactamase FRET ratio, 17 h; series mostly up to 62.6 µM
Summary of the method: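 Beta-lactamase reporter read by fluorescence (LiveBLAzer B/G FRET, 2 h, room temperature). Test agents, in DMSO, incubated at 37 C with PPARd-bla HEK293H cells.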

[8] = qHTS assay to identify small molecule antagonists of the peroxisome proliferator-activated receptor delta (PPARd) signaling pathway - cell viability counter screen (AID 743213); conditions: PPARd-bla HEK293H viability, CellTiter-Glo luminescence, 17 h; series mostly up to 62 µM; further: nearly all actives have a fitted effect of over 50% in size
Summary of the method: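 Cytotoxicity counter screen: CellTiter-Glo luminescence read 30 min after addition, in the same wells as the reporter assay. There, PPARd UAS-bla HEK293H cells (3000/well) were treated 17 h at 37 C with compound and 300 nM L165041.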

[9] = molecular target: Peroxisome proliferator-activated receptor delta (Homo sapiens) (UniProt Q03181); assay: qHTS assay to identify small molecule antagonists of the peroxisome proliferator-activated receptor delta (PPARd) signaling pathway (AID 743215; active means well fitted inhibition curve with a large enough effect in the signal ratio in the repeat runs, not every such curve was filed as active; the % refers to the signal ratio;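 further: cells stimulated with agonist L165041 at 300 nM final during compound exposure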); conditions: HEK293H PPARd-UAS-bla, beta-lactamase FRET ratio, antagonist, 17 h; series mostly up to 62 µM
Summary of the method: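 Cells: HEK293H with a UAS-driven beta-lactamase reporter responsive to PPARd. Compounds were co-added with L165041 (300 nM, final) and incubated 17 h at 37 C before a 2 h room-temperature FRET substrate step and fluorescence reading.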

[10] = qHTS assay to identify small molecule agonists of the farnesoid-X-receptor (FXR) signaling pathway - cell viability counter screen (AID 743218); conditions: FXR-bla HEK293T viability, CellTiter-Glo luminescence, 16 h; series mostly up to 62.6 µM; further: nearly all actives have a fitted effect of over 45% in size
Summary of the method: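 Cells were seeded, left 5 h at 37 C and 5% CO2, then dosed with compound in DMSO for 16 h. After the beta-lactamase FRET read, CellTiter-Glo was added and luminescence measured 30 min later.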
On the % scale 0 is the no-effect control and ±100 the full control effect.

Chain of Peroxisome proliferator-activated receptor delta (Homo sapiens) (Q03181 whole entry, looked up): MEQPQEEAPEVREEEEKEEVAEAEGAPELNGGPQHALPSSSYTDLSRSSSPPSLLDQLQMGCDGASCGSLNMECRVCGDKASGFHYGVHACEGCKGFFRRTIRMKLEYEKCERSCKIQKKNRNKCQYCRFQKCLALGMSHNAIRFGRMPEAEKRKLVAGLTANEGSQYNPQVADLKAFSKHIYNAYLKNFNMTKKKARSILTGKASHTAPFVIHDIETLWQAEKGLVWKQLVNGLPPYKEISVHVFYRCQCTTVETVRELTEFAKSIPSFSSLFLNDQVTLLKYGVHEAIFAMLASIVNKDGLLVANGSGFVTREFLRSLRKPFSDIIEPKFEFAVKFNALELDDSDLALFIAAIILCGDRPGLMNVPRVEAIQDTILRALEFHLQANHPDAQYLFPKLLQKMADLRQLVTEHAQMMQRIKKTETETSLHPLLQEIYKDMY
Chain of Bile acid receptor (Homo sapiens) (Q96RI1 whole entry, looked up): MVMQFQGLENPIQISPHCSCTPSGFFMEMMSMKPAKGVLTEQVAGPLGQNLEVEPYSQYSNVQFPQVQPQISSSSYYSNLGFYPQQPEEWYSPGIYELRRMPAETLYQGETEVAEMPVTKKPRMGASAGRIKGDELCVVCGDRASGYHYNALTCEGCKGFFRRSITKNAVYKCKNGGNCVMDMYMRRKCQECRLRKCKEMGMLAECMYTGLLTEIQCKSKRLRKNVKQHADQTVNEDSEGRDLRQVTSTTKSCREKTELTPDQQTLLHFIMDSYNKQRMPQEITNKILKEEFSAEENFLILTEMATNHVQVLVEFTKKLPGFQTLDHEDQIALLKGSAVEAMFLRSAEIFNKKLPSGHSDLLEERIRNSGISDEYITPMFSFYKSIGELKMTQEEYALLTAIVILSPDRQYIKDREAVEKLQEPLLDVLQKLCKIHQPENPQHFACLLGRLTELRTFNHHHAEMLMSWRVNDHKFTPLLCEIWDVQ
Chain of Vitamin D3 receptor (Homo sapiens) (P11473 whole entry, looked up): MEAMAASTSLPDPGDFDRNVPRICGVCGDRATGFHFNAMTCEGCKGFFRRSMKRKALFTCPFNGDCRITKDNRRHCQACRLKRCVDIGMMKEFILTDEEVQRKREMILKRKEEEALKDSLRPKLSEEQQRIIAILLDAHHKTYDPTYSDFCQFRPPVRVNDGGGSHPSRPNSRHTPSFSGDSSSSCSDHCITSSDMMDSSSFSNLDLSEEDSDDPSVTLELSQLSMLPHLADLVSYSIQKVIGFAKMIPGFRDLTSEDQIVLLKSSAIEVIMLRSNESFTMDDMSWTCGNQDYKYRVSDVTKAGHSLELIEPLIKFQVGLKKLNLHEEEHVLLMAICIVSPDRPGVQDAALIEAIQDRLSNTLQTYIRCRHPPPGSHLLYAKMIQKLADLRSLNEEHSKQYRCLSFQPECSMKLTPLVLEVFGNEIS

O=C(O)c1cc(C(=O)O)c(C(=O)O)cc1C(=O)O
inactive: Potency [1] | outcome [2] | outcome [3] | Potency [4] | outcome [5] | outcome [6]

CC1=CC(=C(c2ccc(N)cc2)c2ccc(N)cc2)C=CC1=N
inactive: activation [7] -0.0637% [at 5.95 µM] | viability change, negative = cytotoxic [8] -32.9% [at 6.26 µM] | ratio activity, negative = inhibition [9] -10.9% [at 6.26 µM] | viability change, negative = cytotoxic [10] -22.2% [at 5.95 µM] | activity change, negative = cytotoxicity [4] -5.62% [at 5.95 µM] | activation [5] -2.54% [at 6.01 µM]

CO[C@@H]1[C@@H](O[C@@H]2O[C@H](C)[C@@H](O[C@H]3C[C@@](C)(O)[C@@H](O)[C@H](C)O3)[C@H](N(C)C)[C@H]2O)[C@@H](CC=O)C[C@@H](C)[C@@H](O[C@@H]2CC[C@H](N(C)C)[C@@H](C)O2)/C=C/C=C/C[C@@H](C)OC(=O)C[C@H]1OC(C)=O
inactive: Potency [1] | Potency [4] | outcome [5]

O=C(c1ccco1)N1CCNCC1
inactive: Potency [7] | Potency [8] | outcome [9] | outcome [2] | Potency [10] | outcome [3] | Potency [4]

Cc1cccc(C)c1NC(=O)CN1CCCC1
inactive: Potency [1] | Potency [8] | Potency [10] | outcome [5]

COC=O
inactive: activity change, negative = cytotoxicity [1] -28.1% [at 5.95 µM] | viability change, negative = cytotoxic [10] 22% [at 5.95 µM] | activity change, negative = cytotoxicity [4] 10.8% [at 5.95 µM]

C[C@H](N)C(=O)N[C@@H](C)C(=O)NC1[C@H]2CN(c3nc4c(cc3F)c(=O)c(C(=O)O)cn4-c3ccc(F)cc3F)C[C@@H]12 (some centres undefined)
inactive: Potency [1] | Potency [10] | outcome [6]

CC(C(=O)O)c1ccc(/C=C2\CCCCC2=O)cc1 (centres undefined)
inactive: Potency [7] | Potency [8] | outcome [9] | Potency [10] | Potency [4]

Cc1cc(N)n(-c2ccccc2)n1
inactive: Potency [1] | Potency [8] | Potency [10] | Potency [4] | outcome [5] | outcome [6]

Oc1ccc(Oc2ccccc2)cc1
inactive: Potency [7] | Potency [8] | outcome [9] | outcome [2] | Potency [10] | outcome [3] | Potency [4] | outcome [6]

CCC(=O)O[C@@H]1C[C@H]2CC[C@]1(C)C2(C)C
inactive: Potency [7] | Potency [8] | outcome [9] | Potency [4]

CCCCOc1ccc(N)cc1
inactive: Potency [7] | Potency [8] | outcome [9] | outcome [2] | outcome [3] | Potency [4] | outcome [5] | outcome [6]

CCc1ccc(C(=O)C(C)CN2CCCCC2)cc1 (centres undefined)
inactive: Potency [1] | Potency [8] | Potency [4] | outcome [5]

C[Si](C)(C)O[Si](C)(C)O[Si](C)(C)C
inactive: Potency [7] | Potency [8] | outcome [9] | Potency [10] | Potency [4] | outcome [6]

CCCCCCCCCCCCSCCOCCO
inactive: Potency [1] | outcome [2] | Potency [10] | outcome [3] | Potency [4]

CCCCCCCCC(=O)OCC(C)OC(=O)CCCCCCCC (centres undefined)
inactive: Potency [7] | Potency [8] | outcome [9] | Potency [10] | Potency [4] | outcome [5] | outcome [6]

CCCOC(C)=O
inactive: Potency [1] | outcome [9] | Potency [10] | Potency [4]

COc1ccnc2c1CCCCC2S(=O)c1nc2ccccc2[nH]1 (centres undefined)
inactive: Potency [1] | Potency [8] | Potency [10] | Potency [4] | outcome [6]
